# Results reported in PubChem BioAssay.
# Active and inactive are the calls of the source. Unless noted, how the calls were made is not given here.
# Legend:
# [1] = resazurin metabolic signal in HepG2 cells – cell-based, resazurin fluorescence, 24 h, PK04 Diversity Set, profiling panel (AID 1172); conditions: HepG2 viability, higher = more signal
# [2] = budding yeast growth changes without added modifier – OD600, strain BY4716, 24 h, basal condition, primary screen (AID 1173); conditions: S. cerevisiae BY4716 growth, OD600, 24 h; higher = more signal, called active from +8 up or from −8 down
# [3] = viability profiling in MM1S myeloma cells – cell-based, resazurin fluorescence, basal, 24 h, PK04 Diversity Set, profiling panel (AID 1174); conditions: higher = more signal, called active from +8 up or from −8 down;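 further: MM1S multiple myeloma cell line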
# [4] = biological target: Dihydroorotate dehydrogenase (quinone), mitochondrial (Plasmodium falciparum (isolate 3D7)) (UniProt Q08210); experiment: inhibition of P. falciparum DHODH – biochemical, C-terminal His tag, absorbance 600 nm, primary screen (AID 1175); conditions: PfDHODH enzyme, DCIP absorbance 600 nm; higher = more signal, called active from +8 up or from −8 down;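 further: recombinant parasite enzyme with a five histidine tag at its C terminus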
# [5] = inhibition of PAO1 biofilm formation – strain PAO1, LB-PBS medium, absorbance 600 nm, primary screen (AID 1176); conditions: P. aeruginosa PAO1 growth/biofilm, A600, 12 h; higher = more signal
# [6] = growth modulation of vineyard yeast isolate – strain RM11-1a, OD600, basal, 24 h, primary screen (AID 1177);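 further: cultures grown under basal conditions with no added stressor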; conditions: S. cerevisiae RM11-1a growth, OD600, 24 h; higher = more signal, called active from +8 up or from −8 down
# [7] = growth of efflux-deficient E. coli DRC39 – strain DRC39, OD650, 24 h, E. coli filamentation inducers, primary screen (AID 1178);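 further: growth measured as culture turbidity by optical density at 650 nm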; conditions: E. coli DRC39 acrAB, higher = more signal, called active from +8 up or from −8 down
# [8] = growth of efflux-deficient E. coli DRC39 – strain DRC39, OD650, 48 h, E. coli filamentation inducers, primary screen (AID 1179);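 further: screen aims at cell division blockers that make cells filament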; conditions: E. coli DRC39 delta-acrAB growth, higher = more signal, called active from +8 up or from −8 down
# [9] = viability profiling in RPMI8226 myeloma cells – cell-based, resazurin fluorescence, basal, 24 h, PK04 Diversity Set, profiling panel (AID 1180); conditions: higher = more signal;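 further: RPMI8826 multiple myeloma cell line at 5000 cells per well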
# [10] = biological target: E3 ubiquitin-protein ligase XIAP (Homo sapiens) (UniProt P98170); experiment: small molecules binding XIAP protein – biophysical, small-molecule microarray, fluorescence 635 nm, primary screen (AID 1181); conditions: higher = more signal;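 further: score merges 667 nm emission and signal to noise over triplicate slides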
# [11] = test system: XIP peptide (Xip251-270) binding; experiment: XIP fragment 251-270 binding compounds – biochemical, small-molecule microarray, fluorescence 635/667 nm, 0.1 µg/mL protein, primary screen (AID 1182); conditions: fluorescent protein binding, 635 nm, higher = more signal, called active from +8 up or from −8 down
# XIP peptide (Xip251-270) = experiment: compounds binding XIP fragment 251-270 – biochemical, small-molecule microarray, fluorescence 635/667 nm, 0.5 µg/mL protein, primary screen (AID 1183); conditions: fluorescence 635 nm, higher = more signal
# [12] = blood-stage malaria parasite viability loss – strain 3D7, DAPI fluorescence, 100 nL, primary screen (AID 1184);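 further: parasites grown inside human red blood cells in medium with human serum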; conditions: P. falciparum 3D7 growth, 3 d, higher = more signal
# [13] = biological target: Homeobox protein Hox-A13 (Mus musculus) (UniProt Q62424); experiment: disruptors of Hoxa13 oligonucleotide interaction – biochemical, fluorescence polarization, labeled oligonucleotide, primary screen (AID 1185); conditions: Hoxa13:DNA binding, 15 min, higher = more signal, called active from +8 up or from −8 down
# [14] = blockers of DNA damage checkpoint Chk1 activation – imaging, HeLa, hydroxyurea, phospho-Chk1 antibody, percent positive cells, primary screen (AID 1186); conditions: hydroxyurea-induced phospho-Chk1 immunofluorescence imaging, higher = more signal
# [15] = blockers of DNA damage checkpoint Chk1 activation – imaging, HeLa, hydroxyurea, phospho-Chk1 nuclear intensity, primary screen (AID 1187); conditions: hydroxyurea-induced phospho-Chk1 immunofluorescence imaging, higher = more signal
# Sequence of E3 ubiquitin-protein ligase XIAP (Homo sapiens) (P98170 whole entry, looked up, the tested form may be a part): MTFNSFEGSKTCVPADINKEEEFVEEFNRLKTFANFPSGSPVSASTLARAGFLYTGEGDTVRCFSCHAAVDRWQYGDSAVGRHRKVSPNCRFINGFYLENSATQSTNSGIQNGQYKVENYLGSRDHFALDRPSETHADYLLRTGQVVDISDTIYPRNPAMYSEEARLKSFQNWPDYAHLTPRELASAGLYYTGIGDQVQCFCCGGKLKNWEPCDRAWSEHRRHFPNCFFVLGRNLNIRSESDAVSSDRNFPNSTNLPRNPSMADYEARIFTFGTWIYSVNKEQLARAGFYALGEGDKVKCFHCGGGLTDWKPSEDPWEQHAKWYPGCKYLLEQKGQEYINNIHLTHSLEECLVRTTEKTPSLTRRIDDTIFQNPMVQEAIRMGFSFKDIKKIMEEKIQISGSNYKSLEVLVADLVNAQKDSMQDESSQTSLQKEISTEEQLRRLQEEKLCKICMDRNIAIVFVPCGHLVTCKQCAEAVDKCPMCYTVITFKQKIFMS
# Sequence of Homeobox protein Hox-A13 (Mus musculus) (Q62424 whole entry, looked up): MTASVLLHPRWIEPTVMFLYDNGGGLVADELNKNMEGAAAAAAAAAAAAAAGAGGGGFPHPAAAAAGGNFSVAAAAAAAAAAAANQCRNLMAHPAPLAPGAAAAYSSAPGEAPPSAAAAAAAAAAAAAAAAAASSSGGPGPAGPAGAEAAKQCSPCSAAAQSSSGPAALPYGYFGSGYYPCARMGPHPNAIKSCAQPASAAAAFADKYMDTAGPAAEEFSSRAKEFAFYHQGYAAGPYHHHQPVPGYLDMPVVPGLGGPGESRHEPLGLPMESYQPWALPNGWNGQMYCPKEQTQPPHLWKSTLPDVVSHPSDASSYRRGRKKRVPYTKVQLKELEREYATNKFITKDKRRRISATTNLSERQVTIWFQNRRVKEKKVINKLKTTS
# Sequence of Dihydroorotate dehydrogenase (quinone), mitochondrial (Plasmodium falciparum (isolate 3D7)) (Q08210 whole entry, looked up): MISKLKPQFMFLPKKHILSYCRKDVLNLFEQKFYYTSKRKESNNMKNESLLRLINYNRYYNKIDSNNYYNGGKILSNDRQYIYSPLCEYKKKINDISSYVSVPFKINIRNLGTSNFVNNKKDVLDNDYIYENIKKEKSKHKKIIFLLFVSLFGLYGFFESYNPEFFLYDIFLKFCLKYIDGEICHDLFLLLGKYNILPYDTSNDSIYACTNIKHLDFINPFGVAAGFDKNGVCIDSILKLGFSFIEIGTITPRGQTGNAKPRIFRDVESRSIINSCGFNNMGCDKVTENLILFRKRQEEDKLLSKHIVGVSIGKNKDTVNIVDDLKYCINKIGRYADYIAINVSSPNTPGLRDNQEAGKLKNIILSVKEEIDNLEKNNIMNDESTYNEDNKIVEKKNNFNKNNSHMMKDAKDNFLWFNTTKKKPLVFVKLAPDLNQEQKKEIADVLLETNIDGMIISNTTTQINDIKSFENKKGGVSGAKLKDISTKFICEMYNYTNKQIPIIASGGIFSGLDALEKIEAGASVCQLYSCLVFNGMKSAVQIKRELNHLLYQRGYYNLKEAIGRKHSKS
Compound,z-score [1],z-score [2],z-score [3],composite z-score [4],z-score [5],z-score [6],z-score [7],z-score [8],z-score [9],composite z-score [10],composite z-score [11],composite z-score (XIP peptide (Xip251-270)),z-score [12],z-score [13],z-score [14],z-score [15]
COCC(=C=CC[C@@H](O)c1ccc(OCCO)cc1)C[C@@H](O)c1ccccn1,-0.495,-0.58 (inactive),-0.46 (inactive),-2.5 (inactive),1.05 (inactive),-0.0975 (inactive),0.0525 (inactive),0.0639 (inactive),-0.104,0.0785,1.51 (inactive),-0.161,0.797,-5.97 (inactive),0.117 (inactive),0.265 (inactive)
CC(=O)NCCCC[C@@H]1NC(=O)[C@H]2C[C@@H](C(=O)O)[C@@H](c3ccc(O)cc3)N2C1=O,0.273,-1.35 (inactive),-0.481 (inactive),-0.24 (inactive),0.711 (inactive),3.29 (inactive),-1.91 (inactive),-0.879 (inactive),0.002,0.5,1.01 (inactive),0.764,-1.71,4.77 (inactive),0.402 (inactive),0.207 (inactive)
C[N+](C)(C)CCCC[C@@H]1NC(=O)[C@@H]2C[C@H](C(=O)NCCCCCN)[C@H](c3ccc(O)cc3)N2C1=O,0.236,-0.812 (inactive),0.883 (inactive),-2.28 (inactive),1.11 (inactive),-3.02 (inactive),1.08 (inactive),1.48 (inactive),0.555,0.346,0.941 (inactive),0.831,0.117,-0.32 (inactive),-0.661 (inactive),-0.154 (inactive)
COCCCNC(=O)[C@@]1(Cc2ccccc2CN=[N+]=[N-])N=C(c2ccc(OCCCO)cc2)O[C@H]1c1ccccc1CN=[N+]=[N-],0.122,-1.03 (inactive),-1.92 (inactive),1.06 (inactive),0.218 (inactive),-0.016 (inactive),2.15 (inactive),0.707 (inactive),-4.14,0.244,1.01 (inactive),0.443,-2.23,-4.09 (inactive),-0.485 (inactive),-0.763 (inactive)
CO[C@H]1O[C@H](CO)[C@@H](OC(=O)Nc2ccccc2-c2ccccc2)[C@H](OC(=O)Nc2ccccc2-c2ccccc2)[C@@H]1OC(=O)Nc1ccccc1-c1ccccc1,-0.141,-0.652 (inactive),-0.146 (inactive),0.288 (inactive),1.31 (inactive),2.59 (inactive),0.454 (inactive),0.434 (inactive),0.203,-0.0233,0.979 (inactive),0.801,-2.51,-1.13 (inactive),-0.0022 (inactive),0.119 (inactive)
C=CCN1C(=O)[C@]2(O[C@H](CCO)[C@@H]([Si](C)(C)c3ccc(OC)cc3)[C@@H]2C)c2cc(N(C=O)c3ccccc3)ccc21,-6,1.14 (inactive),-8.61 (active),0.637 (inactive),0.0245 (inactive),3.98 (inactive),1.72 (inactive),0.905 (inactive),-6.23,-0.0189,1.94 (inactive),0.749,-2.52,-3.67 (inactive),-1.11 (inactive),-0.984 (inactive)
CCC(CC)C(O)C1C=CC2C(=O)N(c3ccccc3)C(=O)C2N1Nc1ccccc1 (stereo not drawn),1.48,-1.61 (inactive),0.33 (inactive),0.246 (inactive),2.07 (inactive),-0.166 (inactive),0.55 (inactive),0.503 (inactive),0.0861,0.212,0.285 (inactive),0.816,0.0789,-3.76 (inactive),0.263 (inactive),0.0193 (inactive)
COC(=O)[C@@]1(Cc2ccc(OC)cc2)[C@H]2c3cc(C(=O)N4CCCC4)n(CCc4ccc(O)c(O)c4)c3C[C@H]2CN1C(=O)c1ccccc1,-1.37,1.04 (inactive),-1.79 (inactive),-0.487 (inactive),2.16 (inactive),0.397 (inactive),-0.215 (inactive),-0.163 (inactive),-1.33,0.0517,1.75 (inactive),0.83,-1.62,-6.01 (inactive),0.264 (inactive),0.379 (inactive)
O[C@@H](Cc1ccccc1)[C@@H](/C=C/C1CC1)NCc1cccc(Cl)c1,-0.891,-9.37 (active),-1.22 (inactive),-0.316 (inactive),-0.344 (inactive),-1.15 (inactive),0.451 (inactive),-0.957 (inactive),-1.18,-0.175,-0.58 (inactive),-0.134,-1.44,0.306 (inactive),-0.303 (inactive),-0.682 (inactive)
[N-]=[N+]=NCc1ccccc1[C@@H]1OC(c2ccc(OCCCO)cc2)=N[C@]1(CCS(=O)(=O)c1ccccc1)C(=O)N1CCCCC1,-0.227,0.287 (inactive),-0.814 (inactive),0.667 (inactive),0.286 (inactive),-0.0163 (inactive),-0.523 (inactive),-0.213 (inactive),-0.808,0.0174,0.603 (inactive),0.772,-2.23,-1.6 (inactive),0.202 (inactive),0.161 (inactive)
CC(=O)n1cc(C(O)C2C=CC3C(=O)NC(=O)C3N2Nc2ccccn2)c2ccccc21 (stereo not drawn),-1.3,0.627 (inactive),-1.67 (inactive),0.496 (inactive),1.33 (inactive),0.605 (inactive),-0.641 (inactive),-0.109 (inactive),-1.31,0.07,-0.251 (inactive),0.785,0.249,-2.99 (inactive),0.5 (inactive),-0.392 (inactive)
CCOC(=O)C1=CCC(c2ccc(F)cc2)N(S(=O)(=O)c2ccc(C)cc2)C1 (stereo not drawn),-0.175,1.47 (inactive),-0.866 (inactive),-0.217 (inactive),0.766 (inactive),0.241 (inactive),-0.614 (inactive),-0.124 (inactive),-1.76,0.206,0.428 (inactive),0.298,0.217,-2.03 (inactive),0.447 (inactive),-0.996 (inactive)
[N-]=[N+]=NCc1ccccc1[C@@H]1OC(c2ccc(OCCCO)cc2)=N[C@]1(CCS(=O)(=O)c1ccccc1)C(=O)N1CCOCC1,-0.0512,-0.26 (inactive),0.543 (inactive),-4.67 (inactive),0.19 (inactive),0.821 (inactive),2.84 (inactive),0.753 (inactive),1.05,0.0512,1.06 (inactive),0.712,-2.36,-1.69 (inactive),-0.535 (inactive),-0.137 (inactive)
